High-throughput results: PubChem BioAssay, several laboratories
ATG4B inhibitor = ATG4B (human) cysteine protease inhibition. inhibition, % at 8.33 µM. ATG4B cleavage of LC3-PLA2, NBD-HPC fluorescence, 1 h. actives 0.51% (n = 340,000). AID 504462; in the data active = inhibition above about 40%
Target sequence (Q9Y4P1 whole entry, looked up): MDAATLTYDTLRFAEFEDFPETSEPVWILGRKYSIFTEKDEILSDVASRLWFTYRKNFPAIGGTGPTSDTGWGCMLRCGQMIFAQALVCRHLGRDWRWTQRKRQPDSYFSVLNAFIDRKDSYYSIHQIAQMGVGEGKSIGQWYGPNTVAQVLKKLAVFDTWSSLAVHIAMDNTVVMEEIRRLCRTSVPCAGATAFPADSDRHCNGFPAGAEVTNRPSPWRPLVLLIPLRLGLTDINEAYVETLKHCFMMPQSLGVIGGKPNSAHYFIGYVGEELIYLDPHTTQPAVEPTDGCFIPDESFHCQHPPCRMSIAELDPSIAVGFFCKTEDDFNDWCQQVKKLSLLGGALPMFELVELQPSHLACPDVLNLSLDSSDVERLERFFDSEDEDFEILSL
PfHsp90 yeast 2 = growth inhibition of yeast expressing Plasmodium Hsp90; S. cerevisiae expressing PfHsp90, BacTiter-Glo ATP, 48 h; yeast lacking PDR1 and PDR3 efflux regulators; inhibition, % at 9.4 µM; actives 0.32% (n = 310,000); AID 504621;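 active = every replicate shows inhibition above about 80%, whatever the replicate mean, limit read from the data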;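 also: 0% = DMSO neutral controls and 100% = 20 µM radicicol positive controls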
tim10-1 inh = inhibits growth of tim10-1 mutant yeast; S. cerevisiae tim10-1 ts strain growth, BacTiter-Glo, 24 h; inhibition, % at 20 µM; actives 2.2% (n = 330,000); AID 463190;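 active = inhibition of at least 40%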;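 also: mutant grown at 25 °C; 0% = DMSO wells with yeast and 100% = wells holding no yeast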
SKKanGAS inh = blocks kanamycin growth of S. pyogenes SKKanGAS strain. BacTiter-Glo, 6 h. inhibition, % at 7.5 µM. actives 1.3% (n = 300,000). AID 1662;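 active = mean replicate score, as percent of positive control median, at least 50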;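 also: strain carries kanamycin resistance gene driven by streptokinase promoter and grows in 40 µg/ml kanamycin; loss of luminescence reflects streptokinase promoter inhibition or plain growth inhibition; 0% = median of DMSO wells and 100% = positive control at its reference dose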
TIM10 inh = TIM10 yeast growth inhibition; S. cerevisiae TIM10 strain growth, BacTiter-Glo luminescence, 24 h; inhibition, % at 10 µM; actives 1.4% (n = 330,000);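 active = inhibition of 40% or more at the single tested concentration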;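 also: wild-type TIM10 isogenic control strain grown at permissive 25 °C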
tim23-1 inh = inhibits growth of tim23-1 mutant yeast; S. cerevisiae tim23-1 growth, BacTiter-Glo luminescence, 24 h; inhibition, % at 20 µM; actives 1.3% (n = 330,000); AID 463212;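 active = growth inhibition of the mutant yeast at or above 50%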;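 also: temperature-sensitive mutant grown at 25 °C; plate controls were DMSO-treated mutant yeast for no effect and medium wells lacking yeast for full effect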
TIM10 conf = confirmation of TIM10 yeast growth inhibitors. actives 63% (n = 4,600). shares compounds with TIM10 inh. inhibition, % at 10 µM. AID 463215. S. cerevisiae tim10 strain growth, BacTiter-Glo luminescence, 24 h;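 active = inhibition of yeast growth at or above a set limit in either of two replicates at 10 µM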;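 also: this counterscreen used the strain with wild-type TIM10; 0% = yeast with DMSO and 100% = medium wells lacking yeast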
An asterisk follows results filed as active. An excerpt weighted towards active compounds, which were near 4.7% of everything screened.

COc1ccc(CNC(=S)N/N=C(\C)c2ccc(OC)cc2)cc1 was read as ATG4B inhibitor -14, PfHsp90 yeast 2 -5, tim10-1 inh 34, SKKanGAS inh 38, TIM10 inh 44*, tim23-1 inh -11 and TIM10 conf 44*.
Screening CCN(CC)C(=O)Oc1ccc2c(=O)c(-c3ccc(OC)cc3)c(C)oc2c1 returned ATG4B inhibitor 8, tim10-1 inh 36, SKKanGAS inh 9, TIM10 inh 45*, tim23-1 inh 33 and TIM10 conf 30.
COc1ccc(S(=O)(=O)CC(=O)c2cc(C)c(O)c(C)c2)cc1 was read as ATG4B inhibitor 1, PfHsp90 yeast 2 -7, tim10-1 inh 10, SKKanGAS inh 2, TIM10 inh -10 and tim23-1 inh 17.
Screening COC(=O)N/N=C(\C)c1ccc(OC(F)F)cc1 returned ATG4B inhibitor 2, PfHsp90 yeast 2 -4, tim10-1 inh 2, SKKanGAS inh 1, TIM10 inh 5 and tim23-1 inh 15.
Screening NC(=O)CCc1nc2cc(C(F)(F)F)ccc2n(Cc2ccccc2)c1=O returned ATG4B inhibitor 0, PfHsp90 yeast 2 -32, tim10-1 inh -13, SKKanGAS inh 0, TIM10 inh 8 and tim23-1 inh 10.
CC(C)Nc1cc(C(F)(F)F)nc(-c2ccccn2)n1 was read as ATG4B inhibitor 0, tim10-1 inh 35, SKKanGAS inh 1, TIM10 inh -13 and tim23-1 inh -10.
For CCN(CC)S(=O)(=O)c1ccc(N/N=C(\C)c2ccc(OC)cc2O)nc1 the results were ATG4B inhibitor -13, PfHsp90 yeast 2 -11, tim10-1 inh 30, SKKanGAS inh 82*, TIM10 inh 42*, tim23-1 inh 45 and TIM10 conf 40*.
Cc1ccc(C(=O)O/N=C/c2c(N3CCOCC3)n(C)c3ccccc23)cc1 was read as ATG4B inhibitor 13, PfHsp90 yeast 2 -6, tim10-1 inh 31, SKKanGAS inh 12, TIM10 inh 42*, tim23-1 inh 40 and TIM10 conf 32*.
COc1ccc(N=c2cc(-c3ccc(O)cc3)oc3ccccc23)cc1 was read as ATG4B inhibitor 9, PfHsp90 yeast 2 -2, tim10-1 inh 40, SKKanGAS inh -1, TIM10 inh 31 and tim23-1 inh 47.
For COC(=O)c1cccnc1-n1c(=O)c2cccnc2n(Cc2cccc([N+](=O)[O-])c2)c1=O the results were ATG4B inhibitor -2, PfHsp90 yeast 2 -4, tim10-1 inh 12, SKKanGAS inh -14, TIM10 inh -1 and tim23-1 inh 20.
C=CCn1c(O)c(N=NC(=O)c2ccccc2NS(=O)(=O)c2cccs2)c2ccccc21 was read as ATG4B inhibitor 14, PfHsp90 yeast 2 -2, tim10-1 inh 15, SKKanGAS inh 33, TIM10 inh -2 and tim23-1 inh -2.
c1ccc(-c2csc3nnc(SCc4ccc5c(c4)OCCO5)n23)cc1 was read as ATG4B inhibitor -14, PfHsp90 yeast 2 -15, tim10-1 inh 39, SKKanGAS inh 3, TIM10 inh 41*, tim23-1 inh 40 and TIM10 conf 30*.
`O=C(Nc1cccc2ccccc12)N1CCc2ccccc2C1` gave ATG4B inhibitor -1, PfHsp90 yeast 2 4, tim10-1 inh 24, SKKanGAS inh 1, TIM10 inh 40*, tim23-1 inh 15 and TIM10 conf -20.
Cc1[nH]n(S(=O)(=O)Cc2ccccc2)c(=O)c1N=Nc1ccccc1Cl was read as ATG4B inhibitor 7, PfHsp90 yeast 2 6, tim10-1 inh 37, SKKanGAS inh -11, TIM10 inh 41*, tim23-1 inh 45 and TIM10 conf 22.
For O=C1C(c2ccnc3ccccc23)=C(O)c2ccccc21 the results were ATG4B inhibitor 7, PfHsp90 yeast 2 24, tim10-1 inh 13, SKKanGAS inh 12, TIM10 inh 55*, tim23-1 inh 23 and TIM10 conf 38*.
`COc1cccc(/C=C(\CC(=O)O)c2nc3ccccc3s2)c1` gave ATG4B inhibitor -1, PfHsp90 yeast 2 -18, tim10-1 inh 8, SKKanGAS inh 4, TIM10 inh -4 and tim23-1 inh 26.
`CCNc1nc(N)c(C(=O)c2ccc(Cl)s2)s1` gave ATG4B inhibitor -5, PfHsp90 yeast 2 -1, tim10-1 inh 33, SKKanGAS inh 1, TIM10 inh 44*, tim23-1 inh 21 and TIM10 conf 41*.
`CSc1nsc(NC(=O)OCc2ccc(Cl)cc2)n1` gave ATG4B inhibitor 9, PfHsp90 yeast 2 -5, tim10-1 inh 6, SKKanGAS inh 10, TIM10 inh 12 and tim23-1 inh 20.
For CCOC12NC(=O)CC(=O)N1C(c1ccccc1)=CS2 (stereo unspecified) the results were ATG4B inhibitor 1, tim10-1 inh 36, TIM10 inh 43*, tim23-1 inh 43 and TIM10 conf 28.
Screening COc1cc2c(C(=O)N3CCN(c4ccccc4C)CC3)c(C)oc2cc1Br returned ATG4B inhibitor -5, PfHsp90 yeast 2 -13, tim10-1 inh 37, SKKanGAS inh 51*, TIM10 inh 52*, tim23-1 inh 21 and TIM10 conf 35*.
`CCCCCOC(=O)c1ccc(NC(=O)c2ccco2)cc1` gave ATG4B inhibitor 14, tim10-1 inh 15, SKKanGAS inh 1, TIM10 inh 41*, tim23-1 inh 29 and TIM10 conf 17.
For Cc1cc(OCc2cccc(S(=O)(=O)N3CCOCC3)c2)ccc1Cl the results were ATG4B inhibitor -5, PfHsp90 yeast 2 -2, tim10-1 inh 19, TIM10 inh 50*, tim23-1 inh 35 and TIM10 conf 26.
Screening O=[N+]([O-])c1cccc(/C=C/c2nc3ccc([N+](=O)[O-])cc3[nH]2)c1 returned ATG4B inhibitor 7, PfHsp90 yeast 2 -20, tim10-1 inh 20, SKKanGAS inh 17, TIM10 inh 54*, tim23-1 inh 42 and TIM10 conf 58*.
For C#CCOCCOCCOCCNc1nc(N2CCN(C(=O)Cn3cc(CCCN=C(N)N)nn3)CC2)nc(N2CCN(C(=O)[C@H](C)n3cc(CCCN=C(N)N)nn3)CC2)n1 the results were ATG4B inhibitor -7, PfHsp90 yeast 2 14, tim10-1 inh -4, TIM10 inh 61*, tim23-1 inh -10 and TIM10 conf -8.
COC(C[C@H](O)C[C@@H](O)[C@@H](C)OCc1ccccc1)OC was read as ATG4B inhibitor 1, PfHsp90 yeast 2 -7, tim10-1 inh 8, SKKanGAS inh -1, TIM10 inh 10 and tim23-1 inh 14.
